Tested on: CDKL3
Details: concentration: 1 μM, replicates: in singlicate; n = 1
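Also: KINOMEscan kinase panel screen.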

| SMILES | %Inh [%] |
| --- | --- |
| Nc1nccc2scc(-c3ccc4c(c3)CCN4C(=O)Cc3ccccc3)c12 [GSK2576924] | 0 |
| CCC(=O)c1c(-c2ccccc2)c2cc(Cl)ccc2c(=O)n1Cc1cc(S(C)(=O)=O)n(CC(F)F)n1 | 2 |
| O=c1cc(N2CCOCC2)nc2n(Cc3ccc(F)c(Cl)c3)ccn12 [GSK2297099] | 0 |
| Fc1cccc(CSc2nnc(-c3ccc4c(c3)CCO4)o2)c1 | 0 |
| Cc1cccc(-c2nc(Nc3ccc4c(cnn4C)c3)c3ccccc3n2)n1 [GW876731] | 12 |
| COc1cccc(C2=C(Nc3cccc(C(=O)O)c3)C(=O)NC2=O)c1 [SB-390770] | 0 |
| Nc1ncnc2c1ncn2-c1cccc2ccccc12 [SKF-97184] | 26 |
| Nc1ncnc2c1ncn2-c1ccc(Cl)cc1 [AH2635] | 0 |
| COc1cc2ncn(-c3cc(OCc4ccncc4)c(C(N)=O)s3)c2cc1OC [GSK336313] | 0 |
| Cl.c1ccc(Cn2cnc3cc(Nc4ncnc5ccccc45)ccc32)cc1 [GW272142] | 0 |
| C[C@@H]1CC[C@H](C(=O)NC2CCCCC2)CN1c1cc(-c2ccc3c(N)n[nH]c3c2)nc(N)n1 [GSK2291363] | 0 |
| Nc1n[nH]c2ncc(-c3ccccc3)cc12 [SB-517081] | 0 |
| CN1C(=O)C(Nc2cc(Cl)c(O)c(Cl)c2)=C(c2ccc(Cl)cc2)C1=O [SB-404321] | 0 |
| COc1ccc(-c2cc3c(C)nc(N)nc3n([C@H]3CC[C@H](O)CC3)c2=O)cn1 | 0 |

— paper PMC5540273 (PLoS ONE, 2017)
